Experimental data as given in the emibetuzumab library of Makowski et al. (2022).
The list shows a part of the results. The hit rate among all sequences tested is not known here.

B1: VH:VL chains; a variant is named by its letters at X, in order (parent)
chain 1: QVQLVQSGAEVKKPGASVKVSCKASGYTFTDYXMHWVRQAPGQGLEWMGXVNPNXXXTTYNQKFEGRVTMTTDTSTSTAYMELRSLRSDDTAVYYCARXNXLDXWGQGTTVTVSS
chain 2: DIQMTQSPSSLSASVGDRVTITCSVSSSVSSIYLHWYQQKPGKAPKLLIYSTSNLASGVPSRFSGSGSGTDFTLTISSLQPEDFATYYCQVYSGYPLTFGGGTKVEIK

Variants of: B1
Test: yeast display scFab, FACS + sequencing
Conditions: with MET
How it was run: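 Heavy-chain CDR mutant scFab yeast surface library, enriched by two magnetic rounds on HGFR-Fc-coated Protein A beads and then by FACS. Cells were labelled with 1 nM HGFR-Fc in PBSB with 1% milk and anti-Myc for 3 h at room temperature, and the top 50% antigen-positive cells were gated. Round-3 sorted and input populations were deep sequenced in two replicates. Antigen binding call: positive if a sequence occurred in both antigen-positive samples, negative if it occurred only in input.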

| Variant | antigen binding call |
| --- | --- |
| STGTSDVF | no binding |
| DAKEGDGV | no binding |
| FAEGASSS | no binding |
| FRTRDSSS | binds |
| FRGGSSAA | binds |
| FRTRDSAA | binds |
| DRGGSSAA | no binding |
| AARADSLS | no binding |
| FRGRDYGF | no binding |
| DRGRDDVF | no binding |
| FRGRDSSF | binds |
| FRGRDFAD | no binding |
| FRGRAAVD | binds |
| FRGRDAVF | binds |
| FRGRDDVF | no binding |
| FRGRDYGD | no binding |
| FRGRDAVD | binds |
| SAEKDDGS | no binding |
| DARGGAGA | no binding |
| VGEKGDGV | no binding |
| SEKEGDAA | no binding |
| SRGRGFVA | no binding |
| YRGRGFLV | binds |

| Variant | antigen binding call |
| --- | --- |
| FRGRGFVA | no binding |
| YRGRGFVA | binds |
| YRGKGFVV | binds |
| YRGKGFVA | binds |
| VTTKSAVA | no binding |
| DRRKAFSA | no binding |
| VEEEGDAA | no binding |
| VAGGDDVA | no binding |
| VEGTGDWD | no binding |
| VRAGADVV | no binding |
| VRGKAFVV | no binding |
| YRGRGFVV | binds |
| VRGRGFVV | binds |
| YRGKGYVV | binds |
| VATKGFVV | no binding |
| VRARGFVV | binds |
| FEKEADAF | no binding |
| ATTGSASF | no binding |
| DAETAAAA | no binding |
| DAGRGAVS | no binding |
| SRGRDAWA | no binding |
| SRGRGAVS | binds |
| SRGRGAWA | binds |

| Variant | antigen binding call |
| --- | --- |
| SRGRGVGA | no binding |
| STGTGSGA | no binding |
| SRGRGAWS | binds |
| SRGRGSGA | binds |
| VETGNDLV | no binding |
| STGTGYVF | no binding |
| AAKEGALV | no binding |
| AKGRADVY | no binding |
| YARETAGV | no binding |
| YTEGDDGD | no binding |
| DRGRDDVD | no binding |
| YKRGDDGD | binds |
| DRRGDDGA | no binding |
| YRRGDDGD | binds |
| YRGRDDGD | binds |
| VRGRDDGV | no binding |
| DRAGDDGD | no binding |
| YKRGDDLV | no binding |
| AEGGTDVV | no binding |
| SREAADAV | no binding |
| VKATAVAV | no binding |
| VKERGDAV | no binding |
| VKTGGAVV | binds |

| Variant | antigen binding call |
| --- | --- |
| VGARNSGV | no binding |
| VKARGSGV | binds |
| VKTGGSWV | no binding |
| VEGGGSGV | no binding |
| VKGRSDGV | binds |
| VAARGFGS | no binding |
| VKEGGAVV | no binding |
| VKAGGAGS chain 1 G44D | no binding |
| SKGRSDGV | no binding |
| VKGRADGV | no binding |
| VKARGAGS | binds |
| SEGTGSSV | no binding |
| DGGKNAGV | no binding |
| DTGTGDAA | no binding |
| YKGEGDGV | no binding |
| VKARGAGV | binds |
| YKARGAGV | binds |
| VKGESAGV | no binding |
| YKKRGAGV | binds |
| YKTGDDGV | no binding |
| DKAGGAGV | no binding |
| VKARSAGV | no binding |
| YKTKSDGV | no binding |

| Variant | antigen binding call |
| --- | --- |
| YKTGGDGV | no binding |
| YEKETAGV | no binding |
| YKTGGAGV | binds |
| FEAESYGV | no binding |
| FKATTSGA | no binding |
| FKARGSGV | binds |
| FKAGSSGV | no binding |
| VAGTDAGA | no binding |
| SREGGFAA | no binding |
| YRRRGVAA | binds |
| YRRRGDAA | binds |
| YRRGSFAA | binds |
| SRKGGDAA | no binding |
| YRRRGYAA | binds |
| VGGGASGV | no binding |
| FTGRAYGF | no binding |
| VAGRSDLV chain 1 R67H | no binding |
| DAKEGAGD | no binding |
| VTGEDDWD | no binding |
| VGGGNAGD | no binding |
| YRRRGFAA | binds |
| YRRRGAVA | binds |
| YRRRGAAA | binds |

| Variant | antigen binding call |
| --- | --- |
| YRRRGYVA | binds |
| YREGGFAA | no binding |
| VRAGADVY | no binding |
| YGETGDSV | no binding |
| FTETGFGA | no binding |
| YRRRGFVA | binds |
| VRERGSAD | binds |
| FRERGSAD | binds |
| YRERGSAD | binds |
| YRERGAAD | binds |
| YRERDSAD | no binding |
| YAEGDAAD | no binding |
| VEGTSDVV | no binding |
| DTTGSAVA | no binding |
| YKGGSAGA | binds |
| YKGGGAGA | binds |
| VKGGGFGA | no binding |
| FKGGGFGA | no binding |
| YKGGGYGA | binds |
| VKGGGYGA | no binding |
| YKGEADGA | no binding |
| YEGGGDGA | no binding |
| YTGATAGA | no binding |
